Screening results from PubChem.
Sampled rows, rich in hits. Any-hit rate of the full collection: about 32%.
PostGolgi ctrl – yeast control strain growth, post-Golgi counter-screen; efflux-deficient yeast background strain, growth absorbance A615, 16 h; AID 738; inhibition, % at 10 µM; 98,000 tested, 5% active
PostGolgi yeast – growth inhibition of a yeast mutant, post-Golgi transport screen; post-Golgi transport phenotypic cell assay; inhibition, % at 10 µM; 98,000 tested, 0.9% active;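 note: yeast cells grown in 1536-well plates; yeast grown about 18 h at 30C before absorbance read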
CYP2C9 act – CYP2C9 (human) activation; P11712; activation factor at 5 µM; AID 1024; recombinant CYP2C9, luciferin-H conversion, luminescence; active compounds read high; factor 1 = untreated enzyme, 0 = blocked; 96,000 tested, 1.4% active;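 active = activation factor of 2 or more for CYP2C9 at a 5 µM dose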
CYP2C9 inh – human CYP2C9 inhibition; P11712; CYP2C9 Supersomes, luciferin-H conversion, luminescence; inhibition, % at 5 µM; 96,000 tested, 20% active;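 active = blocking of liver enzyme CYP2C9 beyond about 50% at 5 µM, limit read from the data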
CYP2C19 inh – inhibitors of human CYP2C19 | P33261 | CYP2C19 Supersomes, luciferin-H EGE luminescence, 30 min | inhibition, % at 5 µM | 96,000 tested, 21% active;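 active = CYP2C19 inhibition above a set limit at 5 µM in the primary screen, cut at about 50% in these data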
Target sequence (P33261 whole entry, looked up): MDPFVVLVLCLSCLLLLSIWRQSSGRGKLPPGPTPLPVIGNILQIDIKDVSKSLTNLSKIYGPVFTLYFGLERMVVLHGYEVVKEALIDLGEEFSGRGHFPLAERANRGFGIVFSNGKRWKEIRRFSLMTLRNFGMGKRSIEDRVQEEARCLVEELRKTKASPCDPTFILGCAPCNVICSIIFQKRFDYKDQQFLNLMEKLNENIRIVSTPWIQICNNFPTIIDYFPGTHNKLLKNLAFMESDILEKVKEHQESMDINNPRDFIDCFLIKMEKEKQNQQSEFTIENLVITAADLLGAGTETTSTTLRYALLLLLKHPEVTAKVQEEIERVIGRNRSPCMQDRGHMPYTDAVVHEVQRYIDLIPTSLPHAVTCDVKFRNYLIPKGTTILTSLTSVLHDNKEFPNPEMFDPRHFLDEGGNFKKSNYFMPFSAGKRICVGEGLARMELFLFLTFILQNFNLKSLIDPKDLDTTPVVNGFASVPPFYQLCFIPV
CYP2C19 activ – activators of human cytochrome P450 2C19; P33261; recombinant CYP2C19, luciferin-H EGE luminescence; active compounds read high; 0 = fully inhibited enzyme, 1 = untreated enzyme; activation factor at 5 µM; 96,000 tested, under 10 active; AID 1025;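 active = activation factor of at least 2 at 5 µM in the primary screen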
Each line names hits and unclear results; the compound was inactive in the other large screens. Cut-off read from the data, not from the text of the source, unless noted: active = inhibition above about 30%; inactive = the rest.

COc1ccc(CCNC(=O)c2n[nH]c(=O)c3ccccc23)cc1	none
Cc1ccc(Cn2ccc(NC(=O)c3cc(-c4ccco4)on3)n2)cc1	none
Cn1c(SCc2ccccc2F)nnc1-c1cnccn1	CYP2C19 inh 62
CCOc1cc(-c2ccc(N)c(OCC)c2)ccc1N	CYP2C9 inh 91, CYP2C19 inh 98
COc1cc2c3c(c1)C1(C(=O)N3C(C)(C)C=C2C)C(C#N)=C(N)Oc2cc(O)ccc21 (stereo unspecified)	CYP2C9 inh 88.7, CYP2C19 inh 51.2
Cc1ccc(C(O)c2ccncc2)cc1 (stereo unspecified)	CYP2C9 inh 78, CYP2C19 inh 72
CCOc1ccc(N=c2scc(-c3ccccc3)n2CCO)cc1	CYP2C19 inh 68.2
CCc1c(C#N)c(N)nc(SCC(=O)OCc2ccccc2)c1C#N	none
CCCCP(=O)(CCCC)Cc1ccccc1	none
Oc1ccc(Cl)cc1-c1cc(-c2ccco2)[nH]n1	PostGolgi ctrl 46.1
CCCc1cc(C(=O)Nc2nnc(C)s2)cs1	none
CC1CC(Nc2ccccc2)=CC(=O)O1 (stereo unspecified)	none
Cc1cc(C(=O)NCc2cccs2)n(-c2ccccc2)n1	CYP2C9 inh 59
c1coc(-c2nnc3sc(C4CCCCC4)nn23)c1	none
CCOC(=O)c1c(NC(=O)CSc2nnc(C)s2)sc2c1CCCCC2	CYP2C9 inh 55
CSc1nsc(SCC(=O)Nc2ccccn2)n1	none
CC1CCCCC1NC(=O)Cn1nnc(-c2ccc(Cl)cc2)n1 (stereo unspecified)	CYP2C19 inh 70.8
CCC(C)NC(=O)CSc1nnc(-c2cc(-c3cccs3)nc3ccccc23)o1 (stereo unspecified)	CYP2C9 inh 97.6, CYP2C19 inh 75.1
O=C(O)CCc1ccc(-c2ccccc2)n1Cc1ccco1	CYP2C19 inh 63
CCOC(=O)c1nn(-c2cccc(OC)c2)c(-c2ccccc2)c1C(=O)c1ccccc1	none
CC(=O)OCC(=O)Nc1ccc(C(C)=O)cc1	none
N#C/C(C(N)=O)=C1/CCc2ccccc2N1	none
O=C(COc1ccc2ccccc2c1Br)N1CCOCC1	none (no result: CYP2C9 act, CYP2C9 inh, CYP2C19 inh, CYP2C19 activ)
Cc1cc(C(=O)OCC(=O)N2C(C)CCCC2C)c(C)o1 (stereo unspecified)	none (no result: CYP2C9 act, CYP2C9 inh, CYP2C19 inh, CYP2C19 activ)
CC1Cc2nc(SCC(=O)Nc3nccs3)n(Cc3ccccc3)c(=O)c2S1 (stereo unspecified)	none (no result: CYP2C9 act, CYP2C9 inh, CYP2C19 inh, CYP2C19 activ)
O=C(C(c1ccccc1)c1ccccc1)N1CCN(Cc2ccc(Br)cc2)CC1	PostGolgi ctrl 51
Cc1csc(NC(=O)C2CCCN(S(=O)(=O)c3cnc[nH]3)C2)n1 (stereo unspecified)	none
CCOC(=O)c1nn(-c2ccc(F)cc2)c(-c2ccccc2)c1C(=O)c1ccccc1	none
CCCCC(=O)N/N=C/c1ccc(Sc2cccc3cccnc23)o1	CYP2C9 inh 57
Fc1cccc(Cl)c1CSc1nnc(CN2CCOCC2)n1-c1ccccc1	none
O=C(Nc1nccs1)c1cc(N2CCOCC2)nc2ccccc12	PostGolgi ctrl 34
O=[N+]([O-])c1ccc(Sc2ccccc2Cl)nc1	CYP2C19 inh 62.3
O=S(=O)(c1cccc(-c2nc3ccccc3s2)c1)N1CCCC1	PostGolgi ctrl 34, CYP2C9 inh 79
COc1cccc(NC(=O)COC(=O)c2cc(S(=O)(=O)N3CCOCC3)ccc2C)c1	none
Cc1ccc(-c2nnc(N(C)C(=O)c3ccncc3)s2)cn1	CYP2C9 inh 85.0
COc1ccc(OCC(=O)NC2CC(C)(C)NC(C)(C)C2)cc1	none
Cc1ccc(NC(=O)c2c(O)c3ccccc3n(C)c2=O)nc1	none
Cc1cc(C)c(NC(=O)/C=C\C(=O)O)c([N+](=O)[O-])c1	none
CC(=O)c1sc(Nc2ccccn2)nc1C	none
O=C(CNS(=O)(=O)c1ccccc1)N1CCN(c2ccccc2)CC1	PostGolgi ctrl 34
Cc1ccc(OCCCC(=O)NCc2ccco2)cc1	none
CN(CC(=O)Nc1cccc2c1CCCC2)S(=O)(=O)c1ccccc1	CYP2C9 act 2.3
CCCC1=C(C(=O)OCC)C(c2ccc(O)cc2)n2ncnc2N1 (stereo unspecified)	CYP2C9 inh 93.3
COc1ccc2c(c1OC)C(=O)OC2CC(=O)c1ccc(N(C)C)cc1 (stereo unspecified)	none
O=C(Cn1nc(C(F)(F)F)c2c1CCCCC2)N1CCOCC1	none
CCOC(=O)c1cnc2c(C(F)(F)F)cccc2c1N1CCOCC1	CYP2C19 inh 68.3
COc1cccc(C(=O)/C=C/Nc2ccc(S(=O)(=O)Nc3cccc(C(C)=O)c3)cc2)c1	PostGolgi ctrl 42, CYP2C9 inh 78
O=P1(O)C=C(c2ccccc2)NC(c2ccccc2)=C1	none
N#Cc1c2c(c(=S)n(-c3ccccc3)c1N)CCCC2	CYP2C9 inh 57
O=C(O)CSc1nc(-c2ccccc2)nc2c1oc1ccccc12	CYP2C9 inh 91
Cc1ccc(-c2nc3ccccc3n3nnnc23)cc1	none
Cc1ccc(-c2ccc(/C=N/N3C(=O)C4C5C=CC(C6CC56)C4C3=O)o2)c([N+](=O)[O-])c1 (stereo unspecified)	none
O=C(Nc1ccc(Cl)cc1)N(Cc1nnc2n1CCCCC2)c1ccccc1	none
CCCCSc1nnc([C@@H](NC(=O)OC(C)(C)C)C(C)C)o1	CYP2C19 inh 50
Cc1ccc(OCCN2CCCCCC2)c(C)c1	CYP2C19 inh 58
CC(C)n1c(N2CCN(CC(=O)Nc3ccc4c(c3)OCCO4)CC2)nc2ccccc21	CYP2C19 inh 58
COc1ccc(N2CCN(CC(=O)Nc3cc(C)on3)CC2)cc1	none
CCC(=O)Nc1nc2ccccc2n1Cc1ccc(C)cc1	CYP2C19 inh 81
C=CCN1C(=NC(=O)CCC)SC2CS(=O)(=O)CC21 (stereo unspecified)	none
COc1ccc(C2CC(=O)N3CN(Cc4ccco4)CSC3=C2C#N)cc1 (stereo unspecified)	none
CC12CCC(C(=O)NCc3cccnc3)(OC1=O)C2(C)C (stereo unspecified)	none
